Screening results: PubChem, several laboratories
A selection: hits, their analogues and other compounds. The true share with any hit is near 5%.
AHR activator: activators of human aryl hydrocarbon receptor. AHR-responsive luciferase reporter cells, luminescence. activation, % at 5 µM. 2.5% of 320,000 active. AID 2796; in the data active = activation above about 47%
Target sequence (P35869 whole entry, looked up): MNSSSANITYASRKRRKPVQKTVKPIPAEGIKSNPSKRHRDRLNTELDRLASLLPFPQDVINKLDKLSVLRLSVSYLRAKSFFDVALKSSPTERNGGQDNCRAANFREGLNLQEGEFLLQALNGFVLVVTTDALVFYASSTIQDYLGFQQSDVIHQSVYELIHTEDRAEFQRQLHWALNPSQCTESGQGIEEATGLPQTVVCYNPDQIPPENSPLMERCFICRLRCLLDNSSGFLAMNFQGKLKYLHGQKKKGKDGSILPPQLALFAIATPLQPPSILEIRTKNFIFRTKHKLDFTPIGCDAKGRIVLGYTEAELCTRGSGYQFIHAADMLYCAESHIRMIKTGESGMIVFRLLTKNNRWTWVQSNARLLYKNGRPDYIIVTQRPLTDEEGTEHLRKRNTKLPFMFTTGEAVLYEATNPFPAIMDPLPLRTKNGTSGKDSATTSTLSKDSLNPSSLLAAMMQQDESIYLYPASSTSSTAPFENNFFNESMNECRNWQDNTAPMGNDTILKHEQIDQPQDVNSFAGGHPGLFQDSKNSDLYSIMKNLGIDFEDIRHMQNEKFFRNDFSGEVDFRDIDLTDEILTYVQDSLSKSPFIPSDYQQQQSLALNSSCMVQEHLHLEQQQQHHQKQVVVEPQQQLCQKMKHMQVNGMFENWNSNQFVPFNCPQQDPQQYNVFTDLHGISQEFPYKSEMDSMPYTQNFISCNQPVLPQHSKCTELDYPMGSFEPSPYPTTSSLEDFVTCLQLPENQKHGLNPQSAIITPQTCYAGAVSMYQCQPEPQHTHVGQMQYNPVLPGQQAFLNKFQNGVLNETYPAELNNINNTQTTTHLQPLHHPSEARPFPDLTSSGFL
SENP8 block-1: blocks human SENP8 cleavage of Nedd8 substrate; Q96LD8; recombinant SENP8, Nedd8 substrate fluorescence; inhibition, % at 20 µM; 0.64% of 360,000 active; in the data active = inhibition mostly above about 40%, no sharp cut-off; inactive = mostly below about 27%
SENP8 block-2: SENP8 protease inhibition | purified SENP8, Z-RLRGG-aminoluciferin cleavage, luminescence | 1.2% of 330,000 active | inhibition, % at 10 µM | Q96LD8; in the data active = inhibition above about 50%
SENP6 block: inhibitors of human SENP6 protease; Q9GZR1; Recombinant SENP6 catalytic domain, aminoluciferin luminescence; inhibition, % at 10 µM; 1.8% of 330,000 active; AID 2599;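 active = inhibition above about 50% at the single tested dose, limit read from the data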
EBI2 antag: blocks human EBI2 receptor beta-arrestin signaling | 0.81% of 360,000 active | P32249 | inhibition, % at 5 µM | EBI2 beta-arrestin recruitment, luminescence, 7a,25-OHC stimulated | AID 651636; in the data active = inhibition above about 38%;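 also: enzyme fragment complementation signal reports receptor beta-arrestin coupling in cells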
SENP7 inh: inhibitors of human SENP7 protease. recombinant SENP7, Z-RLRGG-aminoluciferin luminescence, 40 min. inhibition, % at 5 µM. 1.5% of 330,000 active;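 active = inhibition above about 50% at the single test dose, limit read from the data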
SENP8 inh conf: SENP8 (human) inhibition, single concentration confirmation | inhibition, % at 25 µM | 15% of 1,400 active | purified SENP8, Nedd8-AMC/pro-Nedd8 cleavage fluorescence, 30 min | AID 624319 | shares compounds with SENP8 block-1; in the data active = inhibition mostly above about 39%, no sharp cut-off; inactive = mostly below about 34%
EBI2 antag conf: EBI2 (human) antagonism, single concentration confirmation; shares compounds with EBI2 antag; EBI2 beta-arrestin luminescence, 7a,25-OHC antagonism; inhibition, % at 5 µM; 29% of 2,400 active;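 active = inhibition of at least 50%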
EBI2 ag: activates EBI2, counter-screen for EBI2 antagonists | shares compounds with EBI2 antag | EBI2-expressing cells, agonist mode, luminescence, 60 min; 0% vehicle, 100% 7α,25-dihydroxycholesterol control | activation, % at 5 µM | 2,400 tested, under 10 active | AID 652000;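 active = activation of at least 50%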
bGal cs: beta-galactosidase inhibition counter-screen; purified beta-galactosidase, luminescent Galacton Star, 15 min; 1% of 2,400 active; inhibition, % at 5 µM; shares compounds with EBI2 antag;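 active = replicate-average signal at least 3 plate SD below neutral wells, shown as high inhibition, flagging enzyme-inhibiting false positives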;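 also: higher means stronger loss of beta-gal luminescence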
A number is an active result; i = inactive; nt = not tested or not shown; ! = a repeat was not active.

SMILES | AHR activator | SENP8 block-1 | SENP8 block-2 | SENP6 block | EBI2 antag | SENP7 inh | SENP8 inh conf | others
Cc1ccc(Cl)cc1NC(=O)C[n+]1ccc(Cc2ccc([N+](=O)[O-])cc2)cc1 | i | i | i | i | i | i | nt
O=C(NCCc1c[nH]c2ccccc12)C(=O)Nc1cc2c3c(c1)CC(=O)N3CCC2 | i | i | i | i | i | i | nt
O=C(Nc1c(-c2ccccc2)[nH][nH]c1=O)c1cnccn1 | nt | 40.1 | nt | nt | i | nt | i
CCOC(=O)C1=CCN(S(=O)(=O)c2ccccc2F)C1c1cccc(Br)c1 (stereo unspecified) | nt | i | nt | nt | i | nt | nt
COc1ccc2c(c1)Cc1sc(NC(=O)c3cccnc3)nc1-2 | i | 63.9 | 85.8 | 89.0 | i | 84.3 | i
Cc1ccc(NC(=O)c2ccc(N3CCOCC3)c([N+](=O)[O-])c2)cc1S(=O)(=O)N1CCOCC1 | i | 43.6 | i | i | i | i | i
N#Cc1c(C(F)(F)F)cc(-c2ccccc2)[nH]c1=O | i | i | i | i | i | i | nt
COc1ccc(CNC(=O)c2ccc3nc(C)c(N(C)Cc4ccc(NC(C)=O)cc4)n3c2)cc1 | nt | i | nt | nt | i | nt | nt
O=C(CSc1ccc(Br)cc1)Nc1ccccc1Oc1ccccc1 | i | 50.3 | i | i | 53.8 | i | i | EBI2 antag conf=i;EBI2 ag=i;bGal cs=i
O=c1[nH]c(CN2CCCCC2)ccc1O | nt | 68 | nt | nt | i | nt | 38
CCC1=NN(C(=O)c2ccc([N+](=O)[O-])cc2)C(O)(c2ccccc2)C1 (stereo unspecified) | i | 50 | i | i | i | i | i
COc1cc(C(=O)OC2CC3CCC2(C)C3(C)C)ccc1OC(C)=O (stereo unspecified) | i | 61.5 | i | i | i | i | i
Cc1ccc(Sc2cc(NCCCO)c([N+](=O)[O-])c3nonc23)cc1 | i | 43.9 | i | i | 53.1 | i | 48.1 | EBI2 antag conf=i;EBI2 ag=i;bGal cs=i
O=C(COC(=O)c1ccc(F)cc1F)Nc1ccc2[nH]c(=O)[nH]c2c1 | i | i | i | i | i | i | nt
COc1ccc(CCn2c(=O)c3cccnc3n(Cc3ccc([N+](=O)[O-])cc3)c2=O)cc1OC | nt | i | nt | nt | i | nt | nt
CCOc1ccc(OCCSc2nc3ccccc3o2)cc1 | i | 47 | i | i | i | i | i
CC(C)(C)NC(=O)NC(=O)C[n+]1ccc(Cc2ccc([N+](=O)[O-])cc2)cc1 | i | 50 | i | i | i | i | i
O=[N+]([O-])c1ccc2nc(N3CCCC3)sc2c1 | i | i | i | i | i | i | nt
Cc1ccccc1NNC(N)=S | i | 50.6 | i | i | i | i | i
CC(=O)c1ccc(-n2nnnc2SCC(=O)N2CCc3ccccc3C2)cc1 | nt | 61 | nt | nt | i | nt | 79
CC(=O)Nc1ccc(C(=O)O)cc1 | i | 46 | i | i | i | i | i
Cc1[nH][nH]c(=O)c1C(c1ccc(-c2ccc(F)cc2)o1)c1c(C)[nH][nH]c1=O | i | 75.0 | i | i | i | i | 72.0
O=C(c1ccccc1Cl)N1CCSCC1 | i | i | i | i | i | i | nt
Cc1nc(NCc2ccco2)c2c(C)c(C)sc2n1 | i | i | i | i | i | i | nt
Cc1ccc2sc(C)cc(=O)c2c1 | nt | i | nt | nt | i | nt | nt
SMILES | AHR activator | SENP8 block-1 | SENP8 block-2 | SENP6 block | EBI2 antag | SENP7 inh | SENP8 inh conf | others
CCN(CC)CCn1c(OC)cc(=O)[nH]c1=O | i | 43 | i | i | i | i | i
COc1ccc(/C=C2\C(=O)c3ccccc3OC2c2ccccc2)cc1 (stereo unspecified) | i | i | i | i | i | i | nt
O=[N+]([O-])c1ccc(N2CCN(c3nc(-c4ccc(Cl)cc4)cs3)CC2)cc1 | i | 43 | i | i | i | i | i
CCOc1ccc(CCNC(=O)C(C)n2nc(C)n3c(cc4occc43)c2=O)cc1OCC (stereo unspecified) | i | 42 | i | i | i | i | i
O=C(NNc1cc(N2CCOCC2)nc(N2CCOCC2)n1)c1ccc(Cl)c(Cl)c1 | i | i | i | i | i | i | nt
CCCCn1c(SCc2nc(N)nc(N3CCCCC3)n2)nc2c1c(=O)n(C)c(=O)n2C | i | i | i | i | i | i | nt
Cc1ccc(NC2=C(C(=O)c3ccccc3)N(C)S(=O)(=O)c3ccccc32)cc1 | i | 45.5 | i | i | i | i | i
Cc1ccc(OC2CCN(C(=O)[C@H]3O[C@@H](n4ccc(=O)[nH]c4=O)[C@H](O)[C@@H]3O)CC2)cc1 | nt | i | nt | nt | i | nt | nt
CCOC(=O)c1cnc(-c2ccccc2)nc1N(C)C | i | i | i | i | i | i | nt
O=C(O)c1cccc(NC(=O)c2cn(-c3ccccc3)nc2-c2cc3ccccc3o2)c1 | i | i | i | i | i | i | nt
CC(/C=C/c1ccccc1)=N/O | i | i | i | i | i | i | nt
COc1ccccc1C(=O)NC(=O)CSc1nncn1C | i | i | i | i | i | i | nt
CCOc1cc(CN2CCN(c3ncccn3)CC2)ccc1OC | i | i | i | i | i | i | nt
CCc1cccc2c1Sc1ccccc1CC2N1CCNCC1 (stereo unspecified) | i | 44 | i | i | i | i | i
C#CCOCCOCCOCCNc1nc(N2CCN(C(=O)[C@H](CCCCN)n3cc(CN)nn3)CC2)nc(N2CCN(C(=O)[C@H](CCCCN)n3cc([C@@H](N)CC(N)=O)nn3)CC2)n1 | nt | 40 | nt | nt | i | nt | i
C=CCNc1nc2c3ccccc3n(C(C)=O)c2s1 | i | 51.0 | i | i | i | i | i
COc1ccc(/C=C2\SC(=Nc3ccccc3)NC2=O)cc1 | nt | nt | i | i | nt | i | nt
CN(CCO)c1cc(Sc2nc3ccccc3s2)c2nonc2c1[N+](=O)[O-] | i | 55 | i | i | i | i | i
